PubChem BioAssay (NCI)
The panel holds about 83,000 compounds, 20% with a hit somewhere; the sample as a whole holds those more often.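 Method: cells in 96-well plates; compound added at one concentration; 48 h incubation; percent growth measured; values under 10 scored active.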 Calls of active or inactive are those of the source.

System: HL-60(TB) leukemia
Assay: NCI-60 one-dose screen, 48 h (100 = growth as untreated, 0 = no growth, -100 = all killed)
Details: 10 µM unless noted

Q: `CCOC(=O)/C(C#N)=C1/C(=O)Nc2ccccc21` was tested. Which growth did it give?
A: 149% (inactive)

Q: How did the growth turn out when `O=C(CI)Nc1ccc(O)c2ccccc12` was run?
A: -11.9% (active)

Q: With `CC1CN=C(c2cccc(-c3ccc(-c4ccccc4)o3)c2)N1` (stereo not given) as the compound, how does the growth read?
A: -46.1% (active)

Q: How did the growth turn out when `COc1cc2cc(NCc3cccc(Cl)c3)nc(C)c2cc1OC` was run?
A: 14.5% (inactive)

Q: How did the growth turn out when `Cc1ccccc1NC(=O)Cc1csc2[n+]1C(=O)/C(=C/c1ccc([N+](=O)[O-])cc1)S2` was run?
A: 103% (inactive)

Q: With `CCCCNC(=O)C(=O)NCCCC` as the compound, how does the growth read?
A: 113% (inactive)

Q: How did the growth turn out when `Cc1cc(Cl)ccc1Nc1nc(C(F)(F)F)ccc1C(=O)N/N=C/c1c(Cl)cccc1Cl` was run?
A: -26.8% (active)

Q: How did the growth turn out when `CC1(C)OCC2OC3(C(=O)O)OC(C)(C)OC3C2O1` (stereo not given) was run?
A: 98.2% (inactive)

Q: Which growth does the source give for `COc1ccc(C2CC(c3cc(OC)c(OC)c(OC)c3)=NO2)cc1OCCCCOc1cc2c(cc1OC)C(=O)N1CCC[C@H]1C=N2` (stereo not given in full) here?
A: 34% (inactive)

Q: For `O=c1cc(-c2ccccc2)oc2c1ccc1ccccc12`, which growth is on record?
A: 106% (inactive)

Q: With `CCN(CC)c1ccc(/C=C/C2=[N+](C)c3ccccc3C2(C)C)c(C)c1` as the compound, how does the growth read?
A: -34.7% (active)

Q: `CC(C)(C)c1[nH]nc2c1C(c1cc3ccccc3[nH]c1=O)Nc1cc(C(=O)Nc3ccc(Cl)cc3)ccc1N2` (stereo not given) was tested. Which growth did it give?
A: 55.9% (inactive)

Q: Which growth does the source give for `CCN=c1cc2sc3cc(NCC)c(C)cc3nc-2cc1C` here?
A: 2.7% (active)

Q: `COc1cc(C(=O)N2CCN(C(=O)c3ccco3)CC2)c(N)cc1OCc1ccccc1` was tested. Which growth did it give?
A: 99.8% (inactive)

Q: How did the growth turn out when `CC(C)(C)n1cc(-c2ccnc(NCCCNS(=O)(=O)c3ccc(F)cc3)c2)c(-c2cccc(O)c2)n1` was run?
A: 39.9% (inactive)

Q: Which growth does the source give for `Nc1ccc2c(c1)C(=O)C(=O)c1c-2nc2ccccn12` here?
A: -47.3% (active)

Q: Which growth does the source give for `C=C1C(=O)O[C@H]2[C@H]1CC/C(COC(=O)OCCCCCOC(=O)OC/C1=C/CC[C@@]3(C)O[C@H]3[C@H]3OC(=O)C(=C)[C@@H]3CC1)=C\CC[C@@]1(C)O[C@@H]21` here?
A: -23.1% (active)

Q: How did the growth turn out when `Cc1nc2sc(C(=O)Nc3cccc4ccccc34)c(N)c2cc1C(=O)/C=C/c1ccccc1` was run?
A: 4.48% (active)

Q: How did the growth turn out when `O=c1ccc2c(ccc3ncccc32)o1` was run?
A: 88.8% (inactive)

Q: Which growth does the source give for `CCCCCCN1C(=O)/C(=c2\sc3n(c2=O)C2C(NN=3)N(CC)C(=O)N2CC)c2ccccc21` (stereo not given) here?
A: 42.2% (inactive)

Q: How did the growth turn out when `O=C(O)c1occ(Cl)c1Cl` was run?
A: 75.3% (inactive)

Q: `N#Cc1c(-c2ccccc2)nc2c(c(-c3ccc(Cl)cc3)nn2-c2ccccc2)c1-c1ccc([N+](=O)[O-])cc1` was tested. Which growth did it give?
A: 103% (inactive)

Q: With `CCN(CC)CCCN1C(=O)c2c(c(C)c3c(oc4ccc(O)cc43)c2C)C1=O` as the compound, how does the growth read?
A: -5.12% (active)

Q: For `CCCCCCCCCCCCCCCCCCOc1ccccc1CC(=O)OCC[N+]1(C)CCCCC1`, which growth is on record?
A: -5.08% (active)

Q: How did the growth turn out when `CC(O)(CO)c1ccccc1` (stereo not given) was run?
A: 116% (inactive)

Q: For `CC[N+](CC)=c1sc2c(s1)C(c1ccc(Cl)cc1)Oc1ccc(Cl)cc1-2` (stereo not given), which growth is on record?
A: -34.3% (active)

Q: With `O=S(=O)(NCCNc1nccc(-c2c(-c3cccc(O)c3)nc3occn23)n1)c1ccc(C(F)(F)F)cc1` as the compound, how does the growth read?
A: 79.1% (inactive)

Q: `COc1ccc(Cn2cc(C(=O)Nc3cccnc3Nc3ccccc3)nn2)cc1` was tested. Which growth did it give?
A: 104% (inactive)

Q: With `COc1cc(C)cc(-c2c(-c3cc(N4CC(O)C4)nc(-c4cccnc4)n3)cnn2C)c1` as the compound, how does the growth read?
A: 105% (inactive)

Q: How did the growth turn out when `O=c1ccn2c(n1)OC1CC2OC1COC(c1ccccc1)(c1ccccc1)c1ccccc1` (stereo not given) was run?
A: 89.2% [100 µM] (inactive)

Q: For `O=C1/C(=C/c2ccc(F)cc2)Sc2c(Br)cccc21`, which growth is on record?
A: 103% (inactive)

Q: How did the growth turn out when `CCOc1ccc(Cc2nccc3cc(OCC)c(OCC)cc23)cc1OCC` was run?
A: 10.5% (inactive)

Q: Which growth does the source give for `O=C(Nc1ccc(Oc2ccc(F)cc2)c(Cl)c1)c1cccnn1` here?
A: 56.3% (inactive)

Q: With `CCC(OC(=O)CC(C)C)c1ccccc1` (stereo not given) as the compound, how does the growth read?
A: 102% (inactive)

Q: How did the growth turn out when `O=C(O)c1cn(C2CC2)c2cc(N3CCN(C(=O)/C=C/c4ccc(Cl)cc4)CC3)c(F)cc2c1=O` was run?
A: 60.4% (inactive)

Q: For `CC(=N\N=C(N)N)/C(=N/N=C(N)N)c1ccccc1`, which growth is on record?
A: 98.7% (inactive)

Q: For `NC(=S)N/N=C/c1ccc(Cl)cc1`, which growth is on record?
A: 103% (inactive)

Q: `O=C(O)C(Cc1ccccc1)N1C(=O)/C(=C/C(Cl)=C/c2ccc([N+](=O)[O-])cc2)SC1=S` (stereo not given) was tested. Which growth did it give?
A: -8.33% (active)

Q: For `O=C(CN(C(=O)Cn1c(=O)n2nnnc2c2ccccc21)c1ccccc1C(F)(F)F)Nc1ccc(C(F)(F)F)cc1`, which growth is on record?
A: 101% (inactive)

Q: How did the growth turn out when `O=C1/C(=C\c2cn(CC(O)CN3CCCCC3)c3ccccc23)c2ccccc2N1c1c(Cl)cccc1Cl` (stereo not given) was run?
A: -36.5% (active)
